# Laboratory results as given in PubChem BioAssay (Tox21).
# Inconclusive results are not listed. Unmarked numbers belong to inactive results. Active and inactive are the calls of the source. Calls follow the shape of the dose curve; as a rule, active = well fitted inhibition curve with a large enough effect in the repeat runs; inconclusive = weak or mixed curves; inactive = flat fitted curve, though single readings scatter.
# Biological target: Luciferin 4-monooxygenase (Photinus pyralis) (UniProt P08659)
# Assay: qHTS assay to identify small molecule inhibitors of firefly luciferase (AID 1224835); also: nearly all actives have a fitted effect of over 25% in size
# Conditions: purified P. pyralis luciferase, luminescence inhibition; series mostly up to 115 µM; activity change, negative = inhibition: at the top concentration
# Excerpt: U.S. Tox21 Program National Center for Advancing Translational Sciences [NCATS] NIH Chemical Genomics Center [NCGC] U.S. Environmental Protection Agency [EPA] National Institutes of Environmental Health Sciences [NIEHS] National Toxicology Program [NTP] U.S. Food and Drug Administration [FDA] Tox21 Assay Overview: Firefly (Photinus pyralis) luciferase is one of the most commonly used transcriptional reporters. Firefly luciferase reporter-gene assays are generally considered one of the most sensitive assay types (Wood, 1995; Wood, 1998). However, it was initially observed, in 1991, by Thompson et al., that compounds that resemble the substrates of firefly luciferase (FLuc) can act as competitive inhibitors of the enzyme, and that these compounds, upon interaction with luciferase in the cell, can actually stabilize the protein and increase its half-life. Previous profiling work by other groups to determine the prevalence of compounds that affect FLuc enzymatic activity (PubChem AID 411) identified that ~3% of the MLSMR library (then at ~72K) inhibited FLuc. […] Thus the Tox21 10K library is profiled for activity against FLuc using a biochemical assay of purified FLuc and KM concentrations of FLuc substrates (D-luciferin and ATP).
# These assay plates were then treated with 23nL of compound or DMSO using a Kalypsys pin tool, which allows for delivery of a 6-point interplate titration of each compound to the assay plate (quantitative HTS.) 1 uL of firefly luciferase mix (containing 50 mM Tris acetate, pH 7.6, 0.04 uM P. pyralis luciferase, 0.01% Tween, 0.05% BSA and dH2O) was then delivered by FRD to each well. Luciferase activity was then measured using a ViewLux CCD imager.
# % is scaled to controls: 0 for no effect and ±100 for the full control effect; potency is read from the fitted curve at half-maximal effect.
# Sequence of Luciferin 4-monooxygenase (Photinus pyralis) (P08659 whole entry, looked up): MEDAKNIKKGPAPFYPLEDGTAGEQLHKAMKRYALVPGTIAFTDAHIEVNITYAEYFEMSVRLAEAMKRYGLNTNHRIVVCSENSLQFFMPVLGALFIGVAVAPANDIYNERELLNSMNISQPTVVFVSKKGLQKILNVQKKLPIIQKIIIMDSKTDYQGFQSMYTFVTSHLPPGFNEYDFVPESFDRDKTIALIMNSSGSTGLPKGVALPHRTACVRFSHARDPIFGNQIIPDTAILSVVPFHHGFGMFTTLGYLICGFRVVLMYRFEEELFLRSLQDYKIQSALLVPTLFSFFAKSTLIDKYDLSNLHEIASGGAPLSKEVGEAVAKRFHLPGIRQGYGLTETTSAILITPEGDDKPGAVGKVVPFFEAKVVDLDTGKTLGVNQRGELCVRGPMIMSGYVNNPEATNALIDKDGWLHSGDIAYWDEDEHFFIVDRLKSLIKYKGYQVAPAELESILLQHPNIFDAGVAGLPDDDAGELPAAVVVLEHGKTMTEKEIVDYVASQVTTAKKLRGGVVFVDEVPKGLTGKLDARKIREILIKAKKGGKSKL
SMILES,"activity change, negative = inhibition",Potency
COC(C)=O,4.05%,–
CC(C)CCOC(=O)/C=C/c1ccccc1,–,8 µM (active)
CC(C)(C)CC(C)(C)c1ccc(Nc2ccc(C(C)(C)CC(C)(C)C)cc2)cc1,-2.16% [at 10.5 µM],–
c1ccc(C(O[C@@H]2CCCN(CCc3ccc4c(c3)OCO4)C2)c2ccccc2)cc1,-0.0117%,–
CN(C)C(=O)COC(=O)Cc1ccc(OC(=O)c2ccc(N=C(N)N)cc2)cc1,-8.87% [at 52.9 µM],–
COc1ccc(-c2coc3cc(O)ccc3c2=O)cc1,–,2 µM (active)
CC1=Nc2ccccc2C1(C)C,–,20 µM (active)
Cc1c(C)c2c(c(C)c1O)CC[C@@](C)(CCC[C@H](C)CCC[C@H](C)CCCC(C)C)O2,-5.56%,–
Cl[Si](Cl)(c1ccccc1)c1ccccc1,-0.133%,–
O[C@@H]([C@H](O)[C@H](O)CBr)[C@H](O)CBr,0.524%,–
CCCCCCCCCCCCOCCOCCOCCOCCOCCOCCOCCOCCOCCO,-11.4% [at 52.9 µM],–
O=C(c1ccc(O)c(O)c1)c1ccc(O)cc1O,–,70.9 µM (active)
CCCCNS(=O)(=O)c1ccc(C)cc1,-2.68%,–
CC/C=C\CCCCCO,0.568%,–
CNc1ccc([N+](=O)[O-])cc1,–,40 µM (active)
CNC(=O)c1ccccc1Sc1ccc2c(/C=C/c3ccccn3)n[nH]c2c1,–,0.871 µM (active)
CCC(C)n1ncn(-c2ccc(N3CCN(c4ccc(OC[C@H]5CO[C@](Cn6cncn6)(c6ccc(Cl)cc6Cl)O5)cc4)CC3)cc2)c1=O (stereo not given in full),-3.24% [at 52.9 µM],–
NC(=S)NC(N)=S,-7.08%,–
CC(=O)Oc1cc2c(s1)CCN(C(C(=O)C1CC1)c1ccccc1F)C2 (stereo not given),-1.45% [at 52.9 µM],–
CCCCC(CC)CN1CN(CC(CC)CCCC)CC(C)(N)C1 (stereo not given),-0.2% [at 52.9 µM],–

SMILES,"activity change, negative = inhibition",Potency
C=CC(=O)OCCOC(=O)C=C,2.38%,–
O=C(O)c1cc(=O)c2ccccc2o1,7.19% [at 52.9 µM],–
CCO[Si](OCC)(OCC)OCC,5.52%,–
OC1CCCc2ccccc21 (stereo not given),-0.145%,–
CCC(CC)C(C)CCOC(C)=O (stereo not given),-0.3%,–
CC(C)(C)c1csc(-c2cc3cc(OCc4ccccc4CC(=O)O)ccc3o2)n1,–,5.03 µM (active)
S=C([S-])NCCNC(=S)[S-].S=C([S-])NCCNC(=S)[S-].[Mn+2].[Zn+2],–,15.5 µM (active)
CC1=CCC(=C(C)C)CC1,2.62%,–
O=C(O)CCN(C1(C(=O)NO)CCCC1)S(=O)(=O)c1ccc(Oc2ccc(F)cc2)cc1,-0.493%,–
O=[N+]([O-])c1ccc(F)c(Cl)c1,-1.24%,–
CCCCCCOC(=O)C(C)CC (stereo not given),0.415%,–
Cc1ccc(O)c(N)c1,–,31.8 µM (active)
CN(C)Cc1ccccc1O,-0.0958%,–
O=C(O)c1cc(N=Nc2ccc([N+](=O)[O-])cc2)ccc1O,–,0.878 µM (active)
CCc1ccc(Br)cc1,-1.24%,–
Clc1sc(Cl)c(Cl)c1Cl,0.693%,–
CN(C)[C@@H](CCOc1cccc2ccccc12)c1ccccc1,2.05% [at 52.9 µM],–
NC(=O)c1cccc([N+](=O)[O-])c1,2.65%,–
CCCCCCCC/C=C\CCCCCCCCN,6.67% [at 52.9 µM],–
Cc1cc(C(C)(C)C)cc(C)c1CC1=NCCN1,0.58% [at 52.9 µM],–
